Test results taken from PubChem BioAssay (NCATS).
Inconclusive results are not listed. Values without a mark were called inactive. Activity calls are given as the source filed them. The call rests on the fitted dose curve; in most records, active means well fitted inhibition curve with a large enough effect in the repeat runs; inconclusive means weak or mixed curves; inactive means flat fitted curve, though single readings scatter.

target: Cytochrome P450 2D6 (Homo sapiens) (UniProt P10635); assay: Cytochrome P450 family 2 subfamily D member 6 (CYP2D6) small molecule antagonists: luciferase biochemical (cell-free) qHTS assay (AID 1645840); settings: P450-Glo CYP2D6 enzyme, luciferin luminescence, 1 h; series mostly up to 57.4 µM; activity change, negative = inhibition: at the top concentration; further: nearly all actives have a fitted effect of over 55% in size
Method in brief: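 P450-Glo luminescent screen: recombinant CYP2D6 enzyme–proluciferin substrate mix preincubated with compound 10 min at room temperature, then NADPH regeneration added for 1 h at room temperature. Detection reagent added for 20 min; luciferin light read as relative luminescence units.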
On the % scale 0 is the no-effect control and ±100 the full control effect; potency means the concentration at half of the fitted maximal effect.

Chain of Cytochrome P450 2D6 (Homo sapiens) (P10635 whole entry, looked up): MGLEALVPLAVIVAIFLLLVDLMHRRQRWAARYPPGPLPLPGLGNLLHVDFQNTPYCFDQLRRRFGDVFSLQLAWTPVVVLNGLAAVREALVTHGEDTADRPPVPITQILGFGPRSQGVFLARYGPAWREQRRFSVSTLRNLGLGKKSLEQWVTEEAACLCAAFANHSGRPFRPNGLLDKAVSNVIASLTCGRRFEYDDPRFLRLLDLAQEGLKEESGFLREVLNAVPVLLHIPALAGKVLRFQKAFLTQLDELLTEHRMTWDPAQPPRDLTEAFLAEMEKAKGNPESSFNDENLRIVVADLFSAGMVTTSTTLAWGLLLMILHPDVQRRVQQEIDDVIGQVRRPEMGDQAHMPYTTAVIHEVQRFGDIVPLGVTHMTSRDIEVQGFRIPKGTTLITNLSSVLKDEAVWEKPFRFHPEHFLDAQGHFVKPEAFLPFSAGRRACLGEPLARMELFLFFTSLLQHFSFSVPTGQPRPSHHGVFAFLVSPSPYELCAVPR

Row | Structure (SMILES) | activity change, negative = inhibition | Potency
1 | C[S+](=O)([O-])Nc1ccc(-c2ccc3nc(-c4ccc(OC(F)(F)F)cc4)[nH]c3c2)cc1 | 16.5% | 
2 | CC1CCCCC1N(Cc1ccccc1)[S+](=O)([O-])c1ccc([S+](=O)([O-])N(C)C)cc1 (stereo not given) | 22.3% | 
3 | OC[C@H]1O[C@@H]2O[C@H]3[C@H](O)[C@@H](O)[C@@H](O[C@H]4[C@H](O)[C@@H](O)[C@@H](O[C@H]5[C@H](O)[C@@H](O)[C@@H](O[C@H]6[C@H](O)[C@@H](O)[C@@H](O[C@H]7[C@H](O)[C@@H](O)[C@@H](O[C@H]1[C@H](O)[C@@H]2O)O[C@@H]7CO)O[C@@H]6CO)O[C@@H]5CO)O[C@@H]4CO)O[C@@H]3CO | 0.169% | 
4 | Cc1onc(-c2ccccc2Cl)c1C(=O)Cl | 16.8% | 
5 | CC(C)OCc1cc(CN2CCN(c3ccccc3)CC2)c(O)c2ncccc12 | 12.9% | 
6 | Cc1ccc(Nc2nc3nonc3nc2Nc2cccc(C(F)(F)F)c2)cc1Cl |  | 9.52 µM (active)
7 | Cc1[nH]n2c(=O)cc(-c3ccccc3Cl)nc2c1-c1ccccc1 |  | 16.9 µM (active)
8 | Cc1onc(-c2c(F)cccc2Cl)c1C(=O)Cl | 9.8% | 
9 | CCCCC[C@H](O)CC[C@@H]1[C@H]2Cc3cccc(OCC(=O)O)c3C[C@H]2C[C@H]1O | 7.05% | 
10 | CC(O)CNC(=O)C(=O)Nc1c2c(nn1-c1ccc(Cl)cc1)CSC2 (stereo not given) | -15.8% | 
11 | CC(C)CCn1c(CN2CCN(C(=O)C(C)C)CC2)nc2c1c(=O)n(C)c(=O)n2C | -0.298% | 
12 | CC(=O)C1(O)Cc2c(O)c3c(c(O)c2C(OC2CC(N)C(O)C(C)O2)C1)C(=O)c1ccccc1C3=O (stereo not given) |  | 12 µM (active)
13 | COc1ccccc1Nc1nc(-c2ccccc2F)nc2ccccc12 | 2.79% | 
14 | CN[C@H](CC(C)C)C(=O)N[C@H]1C(=O)N[C@@H](CC(N)=O)C(=O)N[C@H]2C(=O)N[C@H]3C(=O)N[C@H](C(=O)N[C@H](C(=O)O)c4cc(O)cc(O)c4-c4cc3ccc4O)[C@H](O)c3ccc(c(Cl)c3)Oc3cc2cc(c3O[C@@H]2OC(CO)[C@@H](O)[C@H](O)[C@@H]2O[C@H]2C[C@](C)(N)[C@H](O)[C@H](C)O2)Oc2ccc(cc2Cl)[C@H]1O (stereo not given in full) | 3.2% | 
15 | Cc1ccc(C)c(NC(=O)Cn2cc(C(=O)c3ccco3)c3ccccc32)c1 |  | 0.425 µM (active)
16 | COc1ccc(-c2nc3n(n2)C(c2ccc(OC)c(OC)c2)C(C(=O)Nc2cccnc2)=C(C)N3)cc1 (stereo not given) | -1.79% | 
17 | O=C(O)CN(CC(=O)O)Cc1cc2c(-c3ccccc3C(=O)O)c3cc(CN(CC(=O)O)CC(=O)O)c(=O)cc-3oc2cc1O | 7.5% | 
18 | CCCCCCCCCCCCCCCCNc1ccc(C(=O)O)cc1 | 8.76% | 
19 | Cn1c(=O)c2c(nc(CN3CCN(C(=O)C4CC4)CC3)n2Cc2ccccc2Cl)n(C)c1=O | 6.76% | 
20 | Cc1cccc(NC(c2ccccc2F)c2ccc3ccc(C)nc3c2O)n1 (stereo not given) | -19.6% | 

Row | Structure (SMILES) | activity change, negative = inhibition | Potency
21 | Cc1ncc(Cl)cc1NCc1ccc(C(=O)N[C@@H](CC2CCCC2)C(=O)NC2CC2)s1 |  | 15.1 µM (active)
22 | CCc1ccc(CNC(=O)C2CCCN(c3nnc(C)c4c(C)n(-c5ccccc5)nc34)C2)cc1 (stereo not given) |  | 10.7 µM (active)
23 | Cc1ccc(NC(=O)CSc2nc3ccccc3c3nc(CCn4cncc4C)nn23)cc1F |  | 3.79 µM (active)
24 | CC1=CC(O)=NS(=O)(=O)O1 | 14.4% | 
25 | Cc1ccc(-n2nc3c(N4CCCC(C(=O)NCc5ccccc5C)C4)nnc(C)c3c2C)cc1 (stereo not given) |  | 9.52 µM (active)
26 | COc1ccc(CC(=O)Nc2c(C(=O)N3CCN(c4ccccc4F)CC3)oc3ccccc23)cc1OC | -21.6% | 
27 | Cc1ccccc1CNC(=O)CCCn1c(=O)c2cccn2c2cccnc21 |  | 8.49 µM (active)
28 | COc1ccc(Br)c2c1-c1nc(NC(=O)c3cccc(C)c3)sc1C2 | 2.02% | 
29 | COc1ccc(NC(=O)Cn2cc(C(=O)c3cccs3)c3ccccc32)cc1 |  | 2.68 µM (active)
30 | COc1cc(C(c2c(C)[nH][nH]c2=O)c2c(C)[nH][nH]c2=O)ccc1OC(=O)c1ccccc1OC | 9.69% | 
31 | COc1ccc(C(=O)Nc2ccc3oc(-c4ccc(OC)cc4)nc3c2)cc1 | 12.4% | 
32 | CN1N=C(N)c2cn([C@@H]3O[C@H](COP(=O)(O)O)[C@@H](O)[C@H]3O)c3ncnc1c23 | -8.56% | 
33 | CCOC(=O)c1csc(-n2nc(-c3ccc(F)c(F)c3)c(Cc3ccc(S(N)(=O)=O)cc3)c2N)n1 | 1.94% | 
34 | N#C/C(=C/c1ccccc1Cl)c1nc2ccccc2c(=O)[nH]1 | 9.03% | 
35 | Cn1c(=O)c2c(nc(CN3CCN(C(=O)C4CC4)CC3)n2Cc2cccc(F)c2)n(C)c1=O | -1.43% | 
36 | Cc1ccc([S+](=O)([O-])NC2(c3ccccc3)CCCCC2)cc1 | 0.891% | 
37 | Cc1cncn1CCc1nc2c3ccccc3nc(SCC(=O)Nc3cccc(Cl)c3)n2n1 |  | 0.674 µM (active)
38 | OCCOCCOCCOCCOCCN1CCN(C(c2ccc(Cl)cc2)c2ccc(Cl)cc2)CC1 |  | 8.49 µM (active)
39 | CCOc1cc(CNC(=O)c2ccc(C)c(NC(=O)c3nsc4ccccc34)c2)ccc1OC | 2.09% | 
40 | CCc1ccc(C(=O)c2cn(CC(=O)Nc3ccc(OC)c(OC)c3)c3ccc(C)cc3c2=O)cc1 | 23.1% | 
